# Marburg entry inh: inhibitors of Marburg virus binding or cell entry. 1.8% of 300,000 active. Potency, µM (series often up to 37.8 µM), without a hit: at the top dose activity change, negative = inhibition, actives largely listed as inhibitors. Marburg virus pseudotyped entry inhibition, cell reporter; calls by dose curve; tested in HEK293 cells; also: potency is read from the fitted curve at half-maximal effect
# VACV Venus inh: inhibitors of vaccinia virus (Venus reporter); Vaccinia virus Venus reporter expression, fluorescence; Potency, µM (top dose mostly 36.5 µM), inactives show at the highest dose activity change, negative = inhibition, hits mostly inhibitors; 0.46% of 330,000 active; AID 720580; calls by dose curve; tested in A549 cells; also: potency is read from the fitted curve at half-maximal effect; nearly all actives have a fitted effect of over 30% in size
# Vaccinia mCherry: vaccinia inhibition (mCherry reporter); Vaccinia virus mCherry reporter infection, fluorescence; Potency, µM (doses to about 36.5 µM), for the others: at the top dose activity change, negative = inhibition, most hits filed as inhibitors; 0.63% of 310,000 active; AID 720579; calls by dose curve; tested in A549 cells; also: potency is read from the fitted curve at half-maximal effect; nearly all actives have a fitted effect of over 35% in size
# HCMV inh: human cytomegalovirus inhibition; 4.5% of 410,000 active; HFF cells, HCMV-luciferase reporter, 72 h; hits give low values; activity change, negative = inhibition, % at 57.5 µM; in the data active = activity change below about -60%; inconclusive = no clear call, values can overlap the other calls; inactive = above about -39%
#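 Compounds were evaluated in HFFs infected with an HCMV luciferase reporter virus (MOI 1 PFU/cell). Luciferase in lysates collected 72 h post infection served as the replication measure.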
# HCV inhibitor: HCV inhibition; Huh7.5.1 HCVcc-Cre infection, luciferase reporter, 44 h; Potency, µM (highest dose often 41.8 µM), for the others: top-dose activity change, negative = inhibition, hits mostly inhibitors; 3.4% of 340,000 active; active = well fitted inhibition curve with a large enough effect; inconclusive = small, poorly fitted or top-dose-only effect, or another doubt; inactive = no such curve, though single readings can be large or run the other way; also: potency is read from the fitted curve at half-maximal effect
#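 After 44 h co-culture of compound, cells and HCVcc-Cre (~0.5 moi), substrate is added for 15 min at room temperature and luciferase measured over 15 sec. Cells were seeded at 1,000/well and pre-cultured 4 h.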
# Lassa entry inh: Lassa virus entry inhibition | Lassa virus pseudotype entry inhibition, cell reporter | Potency, µM (titrated, usually from 37.9 µM), for the others: at the top dose activity change, negative = inhibition, hits mostly inhibitors | 1.2% of 300,000 active | AID 540256; calls by dose curve; tested in HEK293 cells; also: potency is read from the fitted curve at half-maximal effect; nearly all actives have a fitted effect of over 50% in size
# Active calls of the source: *; i = inactive; ? = inconclusive; · = no result given; + = active, no number; ! = not confirmed by another sample; [ ] = remark or other dose. This is a sample that favours compounds with a hit; in the whole collection about 7.8% have one here. % is scaled to controls: 0 for no effect and ±100 for the full control effect.
SMILES,Marburg entry inh,VACV Venus inh,Vaccinia mCherry,HCMV inh,HCV inhibitor,Lassa entry inh
O=C(OC1Cc2c(O)cc(O)cc2OC1c1cc(O)c(O)c(O)c1)c1cc(O)c(O)c(O)c1 (centres undefined),·,-1%,-14%,·,·,·
O=C1/C(=C/c2ccncc2)N2CCC1CC2,?,?,-12%,4,-12%,?
COc1ccccc1C1=NNC(=NCc2ccccc2)SC1,?,-19%,-11%,-60*,-26%,12%
CN1CCc2nc(NC(=O)COc3ccc4ccccc4c3)sc2C1,?,-19%,-15%,-82*,?,?
CCOC(=O)C1=CCC(c2ccc(N(CC)CC)cc2)N(S(=O)(=O)c2ccc(C)cc2)C1c1ccc([N+](=O)[O-])cc1 (centres undefined),·,1%,-8%,-13,·,·
O=C(NCC(c1ccc2c(c1)OCO2)N1CCN(c2ccccc2)CC1)C(=O)Nc1cccc(F)c1 (centres undefined),·,-13%,-16%,-2,·,-13%[46.1 µM]
CCCN1CCc2cc(O)cc3c2[C@H]1Cc1ccc(O)c(O)c1-3,35µM*!,-15%,-2%,-7,?,-37%
COC(=O)c1c(NC(=O)C(C)(C)C)sc2c1C(C(=O)OC)CC2 (centres undefined),-5%[46.1 µM],-14%,i,5,?,4%
Cc1ccc(C(=O)Nc2ccc(F)cc2)cc1S(=O)(=O)N1CCCCCC1,·,-24%,-29%,-101*,·,?
CN(c1ccc(Cl)cc1)c1cc(=O)n(C)c2ccccc12,-15%,-27%,-24%,81,10µM*,?
O=[N+]([O-])c1ccc(Oc2cccc3cccnc23)c([N+](=O)[O-])c1,?,-24%,?,-69*,-24%,?
O=C(Cn1ncc(Cl)c(Cl)c1=O)N1CCN(Cc2ccccc2)CC1,·,·,·,-83*,3.5µM*,·
COC(=O)c1ccccc1NC1=C/C(=N\S(=O)(=O)c2cccs2)c2ccccc2C1=O,3.7µM*,?,?,-30,8.9µM*,4.5µM*
Nc1cccc2nsnc12,?,-15%,i,24,-17%,-22%
CC(C)[C@]1(c2ccc(Cl)cc2)ON(c2ccccc2C(F)(F)F)C1=O,·,·,·,·,-18%,·
COc1cccc(C(=O)N2c3cc(C)ccc3C(C)(c3ccccc3)CC2(C)C)c1 (centres undefined),·,-1%,-10%,-16,·,?
CCc1ccc(CNCc2cccs2)cc1,6%[46.1 µM],-3%,-8%,-9,11%,·
CCc1noc(C)c1C(=O)N1CCN(c2ccc([N+](=O)[O-])cc2)CC1,·,-16%,-10%,38,·,·
CC1(C(=O)NCc2ccccc2Br)CCN1Cc1c(F)cccc1F (centres undefined),·,-3%,i,-61*,·,·
Cc1ccnn1CC(=O)N1CCOc2c(cc(-c3ncc(C(F)(F)F)cc3Cl)cc2OCC2CCCO2)C1 (centres undefined),·,-4%,-7%,·,·,·
COc1cc(N2C(=O)C=CC2=O)ccc1N1C(=O)C=CC1=O,?,?,-30%,-76*,?,?
CC(C)CC(=O)NC(c1ccccc1)c1c(O)ccc2ccccc12 (centres undefined),?,-10%,i,-2,9%,4%
Cc1cc(OCCCCCNCCO)cc(C)c1Cl,?,·,·,?,13µM*,7%
Cc1ccccc1Cn1c(O)c(N=NC(=S)Nc2ccccc2F)c2ccccc21,?,·,·,?,2.2µM*,?
Fc1cccc(Nc2cc3c(cn2)ncn3CC2CC2)c1,·,·,·,-4,·,·
SMILES,Marburg entry inh,VACV Venus inh,Vaccinia mCherry,HCMV inh,HCV inhibitor,Lassa entry inh
CC(=O)NC1=CC(=O)c2nonc2C1=O,·,1.8µM*,1.6µM*,·,·,·
CCCCN(CC)CCCNC(=O)C1CCCN(c2ncnc3c2nc2n3CCCCC2)C1 (centres undefined),·,6%,6%,-6,·,16%[46.1 µM]
COc1ccccc1Nc1nn2c(=O)c3ccc(C(=O)NCc4ccc(F)cc4)cc3nc2s1,·,?,13µM*,-90*,·,?
O=C(Cn1cc(S(=O)(=O)N2CCCC2)c(S(=O)(=O)N2CCCC2)c1)Nc1cccc(F)c1,·,-2%,-5%,-13,·,24%[46.1 µM]
COc1cc(C)c(CN2CCC(Cc3ccccc3)CC2)cc1C,·,·,·,?,13µM*,·
COc1ccc(C2c3[nH]c4ccccc4c3CCN2Cc2cccn2-c2ncccn2)cc1C (centres undefined),7.1µM*,-2%,-3%,-99*,?,?
Clc1cccc(-c2nc(-c3ccccn3)no2)c1,?,-17%,-19%,-8,-25%,1.8µM*
COC(=O)c1cn[nH]c1NC(=S)Nc1ccc(Cl)c(Cl)c1,?,·,·,?,-28%,?
CC1(C(=O)NCc2ccccc2Br)CCN1Cc1ccccc1OC(F)F (centres undefined),·,-12%,25%,-36,·,·
O=C(NC(c1ccccc1)c1c(O)ccc2ccccc12)c1ccccc1Cl (centres undefined),-28%,·,·,17,14µM*,?
Cc1ccc(C(=O)/C=C/c2cc(C#N)n(C)c2C)cc1,-5%[46.1 µM],-19%,-6%,-85*,-6%,1%
COc1cccc(NC(=O)CSc2nc3c([nH]c4ccccc43)c(=O)n2-c2ccccc2)c1,·,-12%,i,?,·,?
COc1cc(/C=C(/C(=O)O)c2ccc(-c3ccccc3)cc2)cc(OC)c1OC,?,-27%,-24%,-26,-4%,-10%[46.1 µM]
CCSc1ncc(Cl)c(C(=O)Nc2sc3c(c2C(=O)NCc2cccnc2)CCCC3)n1,-2%,-9%,i,-15,10µM*,-23%
CC(C)(C)OC(=O)C[C@@H]1C/C=C\C[C@H](CC(=O)N(CCO)Cc2ccccc2)C(=O)N2CCC[C@H]2COC1=O,·,-12%,-10%,0,1.1µM*,·
Cc1ccc2c(NCc3ccco3)nc(NC(C)C)nc2c1,·,-14%,-16%,?,·,·
COc1ccc(F)cc1C(=O)C1CCCN(Cc2cccn2-c2ccccn2)C1 (centres undefined),?,-15%,?,?,?,10µM*
CC1CCC(NC(=O)c2ccc(CS(=O)(=O)c3ccc(Cl)cc3)o2)CC1 (centres undefined),·,-4%,-9%,-7,·,?
Cc1ccc(-n2c(SCCC(C)C)nc3sc4c(c3c2=O)CC(C)(C)OC4)cc1,11%[46.1 µM],4%,1%,3,·,-22%[46.1 µM]
COc1ccc(N(Cc2ccccc2)S(=O)(=O)c2cccc(C(=O)Nc3ccccn3)c2)cc1,?,-25%,13%,?,?,13µM*
COc1ccc(NC(=O)CSc2nnc(C3CCCCC3)n2N)cc1,-5%[46.1 µM],-11%[7.34 µM],i[7.34 µM],42,4%,-3%
CCn1c(-c2ccccc2F)nc2cc(NC(C)=O)cc(C(=O)N3CCNC(=O)C3CC(=O)OC)c21 (centres undefined),·,-10%,-14%,·,·,·

# Compound activity as filed in PubChem.
